Records with an inconclusive call do not appear. Calls of active or inactive are those of the source. The call rests on the fitted dose curve; in most records, active means well fitted inhibition curve with a large enough effect; inconclusive means small, poorly fitted or top-dose-only effect, or effect the other way, or another doubt; inactive means no such curve, though single readings can be large or run the other way.
Potency means the concentration at half of the fitted maximal effect.

A short description of the experiment: Confirmation Concentration-Response Assay for lipid storage modulators. Further: nearly all actives have a fitted effect of over 80% in size. The settings on record: Drosophila S3 cells, lipid droplet BODIPY/CellTracker ratio, 18-24 h; series mostly up to 46.1 µM. The method, boiled down:
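Cells at 5,000/well received compound as a titration plus oleic acid (added as 400 uM solution) and were incubated 18–24 h at 24 °C. BODIPY 493/503 lipid signal and CellTracker Red cell count were read by 488-nm laser-scanning cytometry. Activity was normalised to 20 uM Triacsin C.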
Turning to `CCOc1ccc(CCNC(=O)COC(=O)c2cccc(N(C)C)c2)cc1OCC`, the Potency is 0.396 µM (active). In the case of `CCOc1ccc(CCNC(=O)Cn2cccc2C(=O)c2ccccc2)cc1OCC`, the Potency is 7.91 µM (active).

With `Cc1ccc(C)c(S(=O)(=O)N2CCN(CC(=O)Nc3sccc3C#N)CC2)c1`, the Potency was 9.96 µM (active). Take `Cc1cc(N2CCCC2=O)cc(C)c1S(=O)(=O)NCCOc1ccc(C(C)(C)C)cc1`: the Potency was 3.97 µM (active).

Take `O=C(CCc1ccccn1)NC1CCCc2c1cnn2-c1ccc(F)cc1F` (configuration not stated): the Potency entry was “inactive”. In the case of `CCOC(=O)C1CCN(C(=O)C2(NC(=O)NC3CCCCC3)CCCCC2)CC1` it was 1.41 µM (active). For `O=C(NCC1(N2CCOCC2)CCCCC1)c1ccc(S(=O)(=O)Nc2ccccc2F)cc1`, the Potency is 3.97 µM (active).

In the case of `CCOc1ccc(CCNC(=O)c2cc3sccc3n2CC)cc1OCC`, the Potency is 0.199 µM (active). Regarding `Cc1ccc(S(=O)(=O)NCCC2=CCCCC2)cc1C(N)=O`, the Potency is 22.3 µM (active). In the case of `COc1ccc(CCNC(=O)CSc2ccc3ccccc3c2)cc1OC` it was 1.41 µM (active). With `COC(=O)c1ccccc1NC(=O)c1ccc(F)cc1F`, the Potency is 1.41 µM [activator] (active).

For `C[C@@H]1NS(=O)(=O)[C@H]2C[C@@H]3C=C[C@]2(O3)[C@H]1OC(=O)c1ccccc1Br`, the Potency entry is “inactive”. In the case of `CCN1CCCC1CNC(=O)C(=O)NCCc1ccc(OC)c(OC)c1` (configuration not stated), the Potency result is “inactive”. As to `COc1ccc(CCNC(=O)COc2ccc(-c3ccccc3)cc2)cc1OC`, the Potency result is “inactive”. Turning to `CCOC(=O)C1CCN(C(=O)C2(NC(=O)Nc3ccccc3C)CCCCC2)CC1`, the Potency was 2.5 µM (active).

With `COc1ccc(OC)c(NC(=O)CSc2ncnc3c2cnn3-c2ccccc2Cl)c1`, the Potency is 1.77 µM (active). On to `CCOC(=O)c1cc(CC)sc1NC(=O)C1CC(=O)NN1Cc1ccccc1` (configuration not stated), for which the Potency is 0.315 µM (active). Next, `CCn1c(Cc2ccc(OC)cc2)nnc1SCC(=O)Nc1cccc(C(=O)OC)c1`: “inactive”.

`O=C(CSc1nnc2c(n1)[nH]c1ccccc12)Nc1cccc(S(=O)(=O)N2CCOCC2)c1`: the Potency is 15.8 µM (active). Turning to `CCOc1ccc(CCNC(=O)COC(=O)C2CCN(c3ccc(C(F)(F)F)cn3)CC2)cc1OCC`, the Potency entry was “inactive”. As to `Cc1ccc(-n2ncc3c2CCCC3NC(=O)c2cnccn2)cc1C` (configuration not stated), the Potency was 0.141 µM (active). Take `CC(C)(C)c1ccc(/C=C2\SC(=O)N(CCNC(=O)c3cccc(S(=O)(=O)N4CCOCC4)c3)C2=O)cc1`: the Potency is 8.88 µM (active). Take `CCCCCCCCCCCCCCCC[n+]1cccc2ccccc21`: the Potency is 1.22 µM (active). Take `C1=C(CCNc2ncnc3c2[nH]c2ccccc23)CCCC1`: the Potency is 0.996 µM (active). For `CCOc1ccc(CCNC(=O)Cn2cccc2C(=O)c2ccccc2C)cc1OCC`, the Potency was 4.99 µM (active). As for `CCc1ccc(CN(C)C(=O)c2ccc3c(=O)n4c(nc3c2)CCC4)cc1`, the Potency result is “inactive”.

In the case of `Cn1cc(CNCc2ccc(OC(F)(F)F)cc2)c(-c2ccc3c(c2)OCCO3)n1`, the Potency was 6.28 µM (active). Regarding `CCCOc1ccc2oc(=O)c3c(c2c1)CCCN3C(=O)CN1CCN(C(=O)c2ccco2)CC1`, the Potency was 1.99 µM (active).

`CCC(=O)c1ccc(OCC(=O)Nc2ccc(N3CCOCC3)cc2N2CCOCC2)cc1`: the Potency entry was “inactive”. Consider `COc1cc(/C=N/NC(=O)c2ccc(CN3C(=O)c4cccc5cccc3c45)cc2)cc(OC)c1O`, for which the Potency is 4.99 µM (active). On to `COCCN(C(=O)c1ccccc1F)c1nnc(-c2ccc(OC)cc2)s1`, for which the Potency is 25 µM (active). Next, `c1ccc2c(c1)OCC(CNc1ncnc3sccc13)O2` (configuration not stated): 0.996 µM (active); `COc1ccc(/C=C(\NC(=O)c2cccs2)C(=O)Nc2ccc(C)cc2)cc1OC`: 0.141 µM (active). For `CCN(CC)S(=O)(=O)c1cccc(NC(=O)CNc2cccc(S(=O)(=O)N3CCCC3)c2)c1`, the Potency is 1.99 µM (active). Take `COc1cccc(/C=C/C(=O)NCCc2ccc(OC)c(OC)c2)c1`: the Potency was 1.77 µM (active). In the case of `COc1ccccc1NC(=O)NC1(C(=O)N2CCC(C)CC2)CCCCC1`, the Potency entry was “inactive”. Turning to `CCOC(=O)c1cc2c(ccn2-c2ccc(F)cc2)n1CC(=O)N(CC)CC`, the Potency is 2.17 µM (active).

These data come from PubChem BioAssay AID1569 (National Center for Advancing Translational Sciences (NCATS), 2009).
